This is a sample that favours compounds with a hit; in the whole collection about 2.3% have one here.
Nrf2 ARE act: qHTS of Nrf2 Activators | AREc32 ARE-luciferase reporter (MCF7-derived line), luminescence, 24 h | Potency, µM (titrated, usually from 46.1 µM), for inactives: at the highest dose activation, hits mostly activators | actives 0.31% (n = 410,000) | AID 624171, 2012; note: potency is the fitted concentration of half-maximal effect; % of control where 0% means no effect; nearly all actives have a fitted effect of over 65% in size
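AREc32 cells carrying an ARE-driven firefly luciferase reporter were seeded at 1000 cells/well in OPTI-MEM with 5% FBS, then exposed to compound for 24 hr at 37 deg C. Luminescence was read with Steady-Glo after 30 min at RT.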
miR-21 act: qHTS Assay for Modulators of miRNAs and/orActivators of miR-21; AID 2288, 2010; 340,000 tested, under 10 active; Potency, µM (top dose mostly 38.3 µM), inactives show top-dose activity change, positive = activation, usual class: activators; HeLa miR-21 FLuc reporter, luciferase, 48 h;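 note: % of control where 0% means no effect; miR-21 action dims this reporter so a rising signal means less miR-21 action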
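HeLa cells stably expressing CMV-driven firefly luciferase with a downstream miR-21 binding sequence, endogenously expressing miR-21, were treated with titrations (up to about 40uM final) for 48 hours at 37 degree Celsius. Luciferase luminescence was read after lysis.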
Mito fusion act: qHTS Assay for Small Molecule Inhibitors of Mitochondrial Division or Activators of Mitochondrial Fusion; S. cerevisiae fusion-defective mutant growth rescue, CellTiterGlo 48 h; Potency, µM (series often up to 46.1 µM), without a hit: top-dose growth rescue (activation), most hits filed as activators; actives 0.23% (n = 320,000); note: potency is the fitted concentration of half-maximal effect; % of control where 0% means no effect; nearly all actives have a fitted effect of over 45% in size
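Luminescent cell viability in 1536-well qHTS format served as the measure of rescued growth in ts fusion-mutant S. cerevisiae cultured on non-fermentable YPEG for 48 hours at 37C.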
Nrf2 block: Nrf2 qHTS screen for inhibitors. A549 ARE-Fluc reporter, luciferase luminescence, 18-24 h. Potency, µM (top dose mostly 46 µM), for inactives: top-dose activity change, negative = inhibition, most hits filed as inhibitors. actives 2.1% (n = 360,000); note: potency is the fitted concentration of half-maximal effect; % is set by controls: 0 for no effect and ±100 for the full control effect; nearly all actives have a fitted effect of over 60% in size
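Reporter: ARE-Fluc in A549. Exposure: 18-24 h, 37 °C, 5% CO2, 5% FBS OPTI-MEM. Readouts: fluorescent cytotoxicity (CellTiter-Fluor), then luminescent Nrf2 signal after BugLite.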
A549 viability: Nrf2 qHTS screen for inhibitors: counterscreen for cytotoxicity; A549 ARE-Fluc cells, CellTiter-Fluor viability, 18-24 h; Potency, µM (doses to about 46 µM), inactives show top-dose activity change, negative = cytotoxicity, hits mostly inhibitors; actives 0.16% (n = 390,000); AID 504648, 2011; note: potency is the fitted concentration of half-maximal effect; % is set by controls: 0 for no effect and ±100 for the full control effect
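A549 ARE_Fluc cells in 5% FBS OPTI-MEM were exposed to compounds in concentration-response for 18-24 h at 37 deg C. Viability was read by CellTiter-Fluor fluorescence (Ex 405/Em 525) after 30 min, before the luciferase read.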
An asterisk follows results filed as active; ? = inconclusive; · = no result shown; [ ] = dose if it differs, or a comment. Calls come from the whole dose curve; as a rule, active = well fitted curve in the direction sought with a large enough effect; inconclusive = small, poorly fitted or top-dose-only effect, or another doubt; inactive = no such curve, though single readings can be large; an effect the other way counts as inactive or inconclusive.

SMILES	Nrf2 ARE act	miR-21 act	Mito fusion act	Nrf2 block	A549 viability
Cn1cccc1/C=N/NC(=O)Cc1cccc2ccccc12	0%	8%	11%	18µM*	-2%
CN(CC(=O)Nc1ccc(Cl)c(C(F)(F)F)c1)C(=O)c1ccc(OCC2CCCO2)cc1 (stereo unspecified)	3%	·	3%	16µM*	?
C#CC[N+](C)(C)CC#Cc1ccc(Cl)cc1	-1%	-3%	-1%	-26%	-13%
C[n+]1c2n(c3ccccc31)N=C(c1cc(C(C)(C)C)c(O)c(C(C)(C)C)c1)CS2	-2%	?	1%	18µM*	?
CN(C)c1ccc(/C=C/c2nc(-c3ccccc3O)n(-c3ccccc3)n2)cc1	3%	-8%	·	-16%	0%
O=C(/C=C/Nc1ccc(S(=O)(=O)Nc2ncccn2)cc1)c1cccs1	2%	-32%	1%	7%	-8%
O=C(CSc1nc2ccccc2c(=O)n1Cc1ccco1)c1ccc(F)cc1	0%	-11%	2%	12µM*	2%[1.84 µM]
Cc1ccc(C(C(=O)NC2CCCCC2)N(C)Cc2ccccc2)cc1 (stereo unspecified)	0%	4%	·	-4%[9.27 µM]	2%
O=C(OCC#CCSc1nnc(-c2ccc(F)cc2)o1)c1ccc(F)cc1	·	·	·	?	-1%
O=C(c1ccc(Cl)cc1Cl)C1(n2cncn2)Oc2ccccc2C1O (stereo unspecified)	3%	-11%	4%	10µM*	1%
CCCCN(C)C(=O)c1ccc2c(c1)N(Cc1ccc(F)cc1)C(=O)c1ccccc1S2(=O)=O	7%	2%	·	16µM*	?
COc1ccc(-c2ccc(C3C4C=CCCC4(C)C(=O)N3Cc3ccccc3)c(F)c2)cc1 (stereo unspecified)	·	·	·	?	5%
Cn1cc2ccc(-c3ccc4ncnc(NCc5cccs5)c4c3)cc2n1	·	·	·	?	-4%
Cc1sc2c(c1C)CN(C(C)(C)C)CN2C(=O)c1ccccc1	11µM*	-48%	2%	?	-1%
COc1ccc(-c2cc(C(=O)NCc3ccc(F)cc3)c3c(-c4ccc(F)cc4)[nH]nc3n2)cc1OC	1%	-19%	·	·	?
COc1ccc(CNc2nc(-c3ccco3)nn2S(=O)(=O)c2ccc3ccccc3c2)cc1OC	3%	-6%	·	-4%	-2%
CN(Cc1ccccc1)C(=O)c1ccc2c(c1)N(Cc1ccc(Cl)cc1)C(=O)c1ccccc1S2=O (stereo unspecified)	0%	-4%	·	21µM*	-29%
COc1cccc(NS(=O)(=O)c2ccc3c(c2)[C@H]2C=CC[C@H]2[C@@H](c2ccccc2Cl)N3)c1	-2%	-9%	·	21µM*	-19%
Cc1ccccc1C(=O)NC(=S)Nc1ccc(S(=O)(=O)N2CCN(C)CC2)cc1	0%	0%	0%	·	15%
O=C(O)c1cc2ccccc2c(N=Nc2cccnc2)c1O	22%	0%	0%	18µM*	?
Cc1ccc(S(=O)(=O)NC2c3cccc4cccc(c34)C2Sc2ncccn2)cc1 (stereo unspecified)	4%	18%	14µM*	?	1%
Cc1ccc(S(=O)(=O)CC(=O)N2CCN(c3cccc(C(F)(F)F)c3)CC2)cc1	0%	-1%	-3%	23µM*	-14%
COc1ccc(NS(=O)(=O)c2ccc3oc(SCc4ccc(F)cc4)nc3c2)cc1	4%	15%	16µM*	18µM*	-5%
Cc1nc2oc3ccccc3c(=O)c2cc1C(=O)O	0%	-15%	-10%	9%	-4%
O=C(Nc1ccc(F)cc1)Nc1csc2c1CCCC2	-1%	22%	·	?	-25%
SMILES	Nrf2 ARE act	miR-21 act	Mito fusion act	Nrf2 block	A549 viability
CNC(=S)N1CCN(S(=O)(=O)c2ccc3ccccc3c2)CC1	2%	-1%	10%	23µM*	2%
Cc1ccc(CSc2c(C)cnc3c2c(=O)n(C)c(=O)n3C)cc1	12%	-4%	·	·	5%
COc1ccc(N(C)C(=O)c2cc3c(s2)-c2c(C)cccc2OC3)c(OC)c1	4%	-4%	18%	21µM*	15%
CC(C)(C)c1ccc(OCC(=O)N2CCN(c3ccccn3)CC2)cc1	2%	·	4%	-21%	-2%
C=CC[C@@H](CC(=O)N(CCO)Cc1ccccc1)C(=O)NC[C@@H](OC(=O)[C@@H](CC=C)Cc1ccc(F)cc1)c1ccccc1	-1%	·	·	0%	-5%
O=S(=O)(c1ccccc1)c1nc(-c2ccc(F)cc2)oc1N1CCCCCC1	6%	4%	·	26µM*	-12%
COc1ccc(N2CCN(C(CNS(=O)(=O)c3ccc(OC)c(C)c3)c3ccco3)CC2)cc1 (stereo unspecified)	1%	9%	·	·	-7%
Cn1c(=O)n(C)c2cc(CNCc3ccc(F)cc3)ccc21	0%	-8%	·	-5%	-8%
Cc1ccc(-c2csc3ncnc(Oc4ccc5c(C)cc(=O)oc5c4)c23)cc1	0%	-3%	13%	-29%	-2%
Nc1ncnc2c1ncn2[C@@H]1O[C@H](CNC(=O)OC[C@@H](N)Cc2ccccc2)[C@@H](O)[C@H]1O	0%	·	·	·	·
Nc1cc(-c2ccncc2)c[nH]c1=O	-1%	-6%	3%	-9%	1%
Cn1c(=O)c2c(nc(Sc3ncccn3)n2Cc2ccc(Cl)cc2)n(C)c1=O	1%	9%	1%	15µM*	5%
O=C(Nc1cc(Br)ccc1O)c1cc(-c2ccco2)on1	4.5µM*	-30%	2%	?	-5%
Cc1ccc(CN(Cc2cc3cc(C)ccc3[nH]c2=O)Cc2nnnn2Cc2ccccc2)cc1	·	·	·	-3%	-1%
Cc1ccc2nc(N3CCN(c4ccccc4F)CC3)c3nnnn3c2c1	0%	2%	·	20%	7%
COC(=O)CCNC(=O)NC(CCC(C)C)c1c(-n2cccc2)sc2c1CCN(C)C2 (stereo unspecified)	0%	-6%	·	27%	-2%
CCCCCCCCCCOC(=O)Cn1c(COc2ccc(OC)cc2)[n+](C)c2ccccc21	-3%	?	-17%	21µM*	?
CCOC(=O)c1ccc(NS(=O)(=O)c2ccc(-c3cc(C)no3)cc2)cc1	-1%	-1%	·	-15%	-1%
COc1ccc2nc(-c3ccc(F)cc3)sc2c1	5%	·	·	?	8%
CCCCN(CC)S(=O)(=O)c1ccc(C(=O)Nc2nnc(CSC)o2)cc1	-2%	?	-14%	?	-21%
COc1cc2c(cc1OC)C(C)N(C(=O)c1cc3c(s1)-c1ccccc1OC3)CC2 (stereo unspecified)	0%	-2%	20µM*	?	-3%
CCOC(=O)C(C(=O)OCC)C(Nc1cccc(Br)c1)c1ccccc1 (stereo unspecified)	?	?	0%	18µM*	?
CCc1nnc(NS(=O)(=O)c2ccc(Nc3ccc([N+](=O)[O-])c4nonc34)cc2)s1	2%	9%	-31%	-27%	23µM*
N#C/C(=C/c1ccc(Sc2nc3ccccc3[nH]2)o1)c1cccc(Br)c1	6%	17%	18%	16µM*	?
COc1ccccc1C(=O)NNC(=O)c1cccc(Cl)c1	?	-27%	-7%	?	5%
N#Cc1c(NC(=O)c2cc(-n3cnnc3)ccc2Cl)sc2c1CCCC2	11%	7%	0%	23µM*	-18%

Bioassay records: PubChem, National Center for Advancing Translational Sciences (NCATS)
